# Results filed as inconclusive are left out. A call without a number means that no potency is given here. Activity calls are given as the source filed them. Unless noted, calls follow the shape of the full dose curve.
# How the values were obtained:
# [1] = molecular target: Bile acid receptor (Homo sapiens) (UniProt Q96RI1); test: qHTS assay for small molecule antagonists of farnesoid X receptor signaling (AID 588526)
# Procedure, shortened: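 Concentration-response titrations were fitted to the Hill equation for half-maximal inhibition and maximal response, with data normalised to 50 uM chenodeoxycholic acid and DMSO control wells. Cells: FXR-UAS-bla HEK293T, dialyzed FBS.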
# [2] = molecular target: Glucocorticoid receptor (Homo sapiens) (UniProt P04150); test: qHTS assay for small molecule agonists of glucocorticoid receptor signaling (AID 588532; active = well fitted curve in the direction sought with a large enough effect in the signal ratio, with a control signal flat; the % refers to the signal ratio); conditions: HeLa MMTV-bla, beta-lactamase ratio, agonist, 18 h; stronger effect = higher value; percent of dexamethasone control, DMSO zero
# Sequence of Glucocorticoid receptor (Homo sapiens) (P04150 whole entry, looked up): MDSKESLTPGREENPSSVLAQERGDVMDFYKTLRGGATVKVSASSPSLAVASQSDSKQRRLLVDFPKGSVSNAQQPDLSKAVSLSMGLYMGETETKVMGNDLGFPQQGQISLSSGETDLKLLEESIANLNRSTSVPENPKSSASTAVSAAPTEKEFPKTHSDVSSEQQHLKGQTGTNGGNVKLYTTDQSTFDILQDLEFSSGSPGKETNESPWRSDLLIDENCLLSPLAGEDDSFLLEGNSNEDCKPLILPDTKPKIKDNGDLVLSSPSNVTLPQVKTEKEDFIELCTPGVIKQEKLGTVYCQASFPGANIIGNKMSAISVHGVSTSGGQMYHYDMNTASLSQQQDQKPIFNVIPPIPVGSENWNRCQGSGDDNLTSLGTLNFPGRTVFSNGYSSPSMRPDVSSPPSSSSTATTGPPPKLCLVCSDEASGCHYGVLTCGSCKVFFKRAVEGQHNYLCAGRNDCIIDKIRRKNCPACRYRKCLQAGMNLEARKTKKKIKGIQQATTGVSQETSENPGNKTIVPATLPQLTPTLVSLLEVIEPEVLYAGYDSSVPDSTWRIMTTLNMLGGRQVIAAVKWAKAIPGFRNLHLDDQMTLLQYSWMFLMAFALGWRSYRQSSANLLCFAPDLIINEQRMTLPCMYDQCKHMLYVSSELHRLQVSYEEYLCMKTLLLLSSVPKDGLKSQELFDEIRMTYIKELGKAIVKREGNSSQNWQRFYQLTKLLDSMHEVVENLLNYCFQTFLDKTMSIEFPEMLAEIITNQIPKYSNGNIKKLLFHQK
# Procedure, shortened: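 Titration series, up to 92 uM, applied to GRE-bla HeLa cells for 18 h at 37 C. Detection by CCF4 FRET substrate after 2 h at RT.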
# [3] = molecular target: Glucocorticoid receptor (Homo sapiens) (UniProt P04150); test: qHTS assay for small molecule antagonists of glucocorticoid receptor signaling (AID 588533; active = well fitted inhibition curve with a large enough effect in the signal ratio, with a control signal flat, not every such curve was filed as active; the % refers to the signal ratio;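 also: cells stimulated with 2 nM dexamethasone as agonist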)
# Procedure, shortened: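 Antagonist-mode qHTS: compound titrations added to GRE-bla HeLa cells, then dexamethasone 2 nM final; 18 h, 37 C. CCF4 FRET fluorescence normalized to dexamethasone and DMSO; IC50 from Hill fit.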
# [4] = qHTS assay for small molecule antagonists of peroxisome proliferator-activated receptor delta signaling (AID 588535; active = well fitted inhibition curve with a large enough effect in the signal ratio, with a control signal flat, not every such curve was filed as active; the % refers to the signal ratio;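 as to max response: cells co-treated with a PPAR-delta agonist as stimulator during compound exposure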); conditions: HEK293T PPARd-UAS-bla, beta-lactamase FRET ratio, 18 h; 460 nm channel
# Procedure, shortened: (§1)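 GeneBLAzer PPAR-delta-UAS-bla HEK293T cells in medium with 2% charcoal/dextran FBS were preincubated 5 hrs at 37 C, then given compounds, incubated 18 hrs at 37 C, and read by CCF4 beta-lactamase fluorescence; IC50 from Hill fits.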
# [5] = molecular target: Peroxisome proliferator-activated receptor delta (Homo sapiens) (UniProt Q03181); test: as above
# Sequence of Peroxisome proliferator-activated receptor delta (Homo sapiens) (Q03181 whole entry, looked up): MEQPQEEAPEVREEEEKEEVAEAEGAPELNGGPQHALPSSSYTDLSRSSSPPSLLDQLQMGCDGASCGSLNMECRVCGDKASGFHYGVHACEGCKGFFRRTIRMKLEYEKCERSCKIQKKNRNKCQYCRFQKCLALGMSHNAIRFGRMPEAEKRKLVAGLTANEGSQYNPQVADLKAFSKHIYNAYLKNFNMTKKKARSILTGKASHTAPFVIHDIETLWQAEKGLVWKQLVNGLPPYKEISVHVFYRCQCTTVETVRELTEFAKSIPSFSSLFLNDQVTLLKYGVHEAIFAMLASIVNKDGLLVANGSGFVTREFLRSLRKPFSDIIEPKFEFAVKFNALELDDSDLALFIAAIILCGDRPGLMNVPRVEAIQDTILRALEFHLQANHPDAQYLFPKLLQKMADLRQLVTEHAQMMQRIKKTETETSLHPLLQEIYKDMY
# Procedure, shortened: as §1
# [6] = molecular target: Peroxisome proliferator-activated receptor gamma (Homo sapiens) (UniProt P37231); test: qHTS assay for small molecule agonists of peroxisome proliferator-activated receptor gamma signaling (AID 588536; active = well fitted curve in the direction sought with a large enough effect in the signal ratio, with a control signal flat, not every such curve was filed as active; the % refers to the signal ratio)
# Sequence of Peroxisome proliferator-activated receptor gamma (Homo sapiens) (P37231 whole entry, looked up): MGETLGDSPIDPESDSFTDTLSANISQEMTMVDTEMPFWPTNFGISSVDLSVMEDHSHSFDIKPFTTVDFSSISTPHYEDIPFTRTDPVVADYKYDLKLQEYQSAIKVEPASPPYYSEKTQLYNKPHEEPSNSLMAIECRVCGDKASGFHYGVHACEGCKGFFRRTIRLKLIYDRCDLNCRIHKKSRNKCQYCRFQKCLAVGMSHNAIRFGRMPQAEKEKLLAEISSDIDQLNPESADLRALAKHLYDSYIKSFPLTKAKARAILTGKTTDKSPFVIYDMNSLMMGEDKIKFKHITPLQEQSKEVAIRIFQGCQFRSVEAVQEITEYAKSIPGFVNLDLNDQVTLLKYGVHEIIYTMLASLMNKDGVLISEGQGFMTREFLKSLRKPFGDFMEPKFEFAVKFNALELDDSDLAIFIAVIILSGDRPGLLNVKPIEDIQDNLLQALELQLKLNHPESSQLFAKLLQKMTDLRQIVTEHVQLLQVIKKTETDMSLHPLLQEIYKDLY
# Procedure, shortened: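 PPAR-gamma-UAS-bla HEK293 cells in medium with 1% charcoal/dextran-treated FBS were exposed to compounds for 16 h at 37 C. Beta-lactamase activity was read with CCF4 substrate (405 nm excitation, 460/530 nm emission).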
# [7] = molecular target: Peroxisome proliferator-activated receptor gamma (Homo sapiens) (UniProt P37231); test: qHTS assay for small molecule antagonists of peroxisome proliferator-activated receptor gamma signaling (AID 588537; active = well fitted inhibition curve with a large enough effect in the signal ratio, with a control signal flat, not every such curve was filed as active; the % refers to the signal ratio;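 also: reporter cells co-stimulated with 50 nM rosiglitazone agonist during compound treatment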)
# Procedure, shortened: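 PPAR-gamma-UAS-bla HEK293 cells (3000/well, 1% charcoal/dextran-stripped FBS) were preincubated 6-6.5 h at 37 C, given titrated compounds, then stimulated with 50 nM rosiglitazone for 16 h. Beta-lactamase activity was read with CCF4 dye; IC50 came from Hill fits.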
# [8] = qHTS assay for small molecule agonists of retinoid X receptor alpha signaling (AID 588544); conditions: HEK293T RXRa-UAS-bla, beta-lactamase reporter, 18 h; 530 nm emission
# [9] = molecular target: Retinoic acid receptor RXR-alpha (Homo sapiens) (UniProt P19793); test: as above
# Sequence of Retinoic acid receptor RXR-alpha (Homo sapiens) (P19793 whole entry, looked up): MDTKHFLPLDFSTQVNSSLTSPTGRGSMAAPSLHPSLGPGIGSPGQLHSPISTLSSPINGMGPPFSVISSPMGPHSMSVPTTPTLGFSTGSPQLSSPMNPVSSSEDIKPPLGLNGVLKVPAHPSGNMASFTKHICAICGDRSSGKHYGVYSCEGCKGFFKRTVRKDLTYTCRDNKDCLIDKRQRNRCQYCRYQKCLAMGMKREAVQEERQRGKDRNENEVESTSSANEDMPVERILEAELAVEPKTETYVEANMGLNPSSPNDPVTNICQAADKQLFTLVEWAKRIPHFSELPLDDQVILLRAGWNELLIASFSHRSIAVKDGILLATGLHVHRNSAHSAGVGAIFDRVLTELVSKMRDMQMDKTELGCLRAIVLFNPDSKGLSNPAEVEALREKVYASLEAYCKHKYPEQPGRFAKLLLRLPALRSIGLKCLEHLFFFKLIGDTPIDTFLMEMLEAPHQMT
# [10] = molecular target: Thyroid hormone receptor beta (Homo sapiens) (UniProt P10828); test: qHTS assay for small molecule agonists of thyroid hormone receptor beta signaling (AID 588545)
# Sequence of Thyroid hormone receptor beta (Homo sapiens) (P10828 whole entry, looked up): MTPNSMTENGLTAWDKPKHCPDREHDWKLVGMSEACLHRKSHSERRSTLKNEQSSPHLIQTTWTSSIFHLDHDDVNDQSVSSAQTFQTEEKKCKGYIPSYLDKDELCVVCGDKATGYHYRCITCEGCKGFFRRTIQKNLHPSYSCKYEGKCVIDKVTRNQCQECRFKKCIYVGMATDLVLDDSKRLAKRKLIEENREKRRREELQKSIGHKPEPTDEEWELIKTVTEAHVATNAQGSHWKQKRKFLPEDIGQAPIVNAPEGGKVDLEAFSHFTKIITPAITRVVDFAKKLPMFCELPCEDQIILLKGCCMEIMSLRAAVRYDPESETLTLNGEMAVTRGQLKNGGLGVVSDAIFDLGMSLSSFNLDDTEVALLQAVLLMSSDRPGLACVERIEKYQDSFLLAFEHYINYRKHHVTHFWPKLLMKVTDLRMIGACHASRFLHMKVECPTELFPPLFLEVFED
# Procedure, shortened: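 HEK 293 TR-UAS-bla; agonist mode; 18 hrs, 37 C; CCF4, ex 405/em 460 and 530 nm; norm. T3 10 nM = 100%, DMSO = 0%; Hill fit → EC50, efficacy.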
# [11] = qHTS assay for small molecule antagonists of retinoid X receptor alpha signaling (AID 588546; active = well fitted inhibition curve with a large enough effect in the signal ratio, with a control signal flat, not every such curve was filed as active; the % refers to the signal ratio;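 also: cells stimulated with 9-cis-retinoic acid as agonist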); conditions: HEK293T RXRa-UAS-bla, beta-lactamase ratio, antagonist mode; measured here: W530 green channel, cytotoxicity proxy
# Procedure, shortened: (§2)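 Beta-lactamase reporter inhibition, read as CCF4 fluorescence ratio (ex 405, em 460/530 nm) after 2 h at RT. HEK293T UAS-bla cells, 2500/well, were stimulated with 9-cis-RA at 500 or 100 nM final alongside test compound for 18 h at 37 C.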
# [12] = molecular target: Retinoic acid receptor RXR-alpha (Homo sapiens) (UniProt P19793); test: as above; conditions: HEK293T RXRa-UAS-bla, beta-lactamase ratio, antagonist mode
# Procedure, shortened: as §2
# [13] = molecular target: Thyroid hormone receptor beta (Homo sapiens) (UniProt P10828); test: qHTS assay for small molecule antagonists of thyroid hormone receptor beta signaling (AID 588547; active = well fitted inhibition curve with a large enough effect in the signal ratio, with a control signal flat, not every such curve was filed as active; the % refers to the signal ratio;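 also: cells stimulated with 0.4 nM T3 agonist during compound exposure; series mostly up to about 77 µM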); conditions: TR-UAS-bla HEK293, beta-lactamase ratio, antagonist mode, 18 h
# Procedure, shortened: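 TR-UAS-bla GripTite HEK293 cells in 2% charcoal/dextran FBS medium were preincubated 4 h at 37 C, given compound (0.59 nM to 92 uM) plus 0.4 nM T3 (final) for 18 h, then CCF4 for 2 h at RT; Hill fit gave IC50.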
# [14] = qHTS assay for small molecule activators of the p53 signaling pathway (AID 651743; active = well fitted activation curve with a large enough effect in the signal ratio, not every such curve was filed as active; the % refers to the signal ratio; also: series mostly up to about 92 µM); conditions: HCT-116 p53RE-bla, beta-lactamase FRET ratio, 16 h; stronger effect = higher value
# Procedure, shortened: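 p53RE-bla HCT-116 cells with a stably integrated beta-lactamase reporter under p53 response elements were plated, rested 5 hours at 37 C/5% CO2, then exposed to compounds in DMSO for 16 hours at 37 C. LiveBLAzer B/G FRET substrate was read after 2 hours at room temperature.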
# [15] = qHTS assay for small molecule activators of the nuclear factor-kappa B (NF-kB) signaling pathway (AID 651749; active = well fitted activation curve with a large enough effect in the signal ratio; the % refers to the signal ratio; also: series mostly up to about 77 µM); conditions: NF-kB-bla ME-180 cells, beta-lactamase FRET ratio, 16 h; stronger effect = higher value
# Procedure, shortened: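 ME-180 cells stably carrying a beta-lactamase reporter under an NF-kB response element were exposed to compound or DMSO vehicle for 16 hr at 37C, 5% CO2. Pathway activation was read by FRET, since reporter expression disrupts FRET.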
# [16] = qHTS assay for small molecule disruptors of the mitochondrial membrane potential - 1 hr assay (AID 651754); also: nearly all actives have a fitted effect of over 35% in size
# Procedure, shortened: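 HepG2 cells, attached overnight at 37C, were exposed to compound or DMSO vehicle for 1 hr at 37C, 5% CO2, then stained with Mito-MPS dye for 30 min. Red aggregate versus green monomer fluorescence reports membrane potential.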
# [17] = molecular target: Vitamin D3 receptor (Homo sapiens) (UniProt P11473); test: qHTS assay for small molecule antagonists of vitamin D receptor signaling (AID 588541);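 also: receptor activated by calcitriol during compound treatment; series mostly up to about 77 µM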
# Sequence of Vitamin D3 receptor (Homo sapiens) (P11473 whole entry, looked up): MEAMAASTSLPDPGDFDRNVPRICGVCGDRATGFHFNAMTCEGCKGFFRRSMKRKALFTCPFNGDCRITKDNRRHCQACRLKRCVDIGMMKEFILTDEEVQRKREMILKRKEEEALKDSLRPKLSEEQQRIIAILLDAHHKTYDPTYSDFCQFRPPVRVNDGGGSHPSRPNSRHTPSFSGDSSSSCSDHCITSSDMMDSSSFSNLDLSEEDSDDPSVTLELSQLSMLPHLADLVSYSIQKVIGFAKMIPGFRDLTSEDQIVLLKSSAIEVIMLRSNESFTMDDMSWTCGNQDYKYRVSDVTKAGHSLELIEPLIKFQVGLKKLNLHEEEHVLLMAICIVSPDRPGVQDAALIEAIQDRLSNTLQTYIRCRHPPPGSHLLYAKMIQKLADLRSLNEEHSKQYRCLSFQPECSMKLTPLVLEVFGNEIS
# Procedure, shortened: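 VDR-UAS-bla HEK293T cells (2000/well, 2% charcoal-stripped FBS) were treated with titrated compounds plus 1-alpha,25-dihydroxyvitamin D3 (50 nM or 3 nM final) for 16 h at 37 C. CCF4 beta-lactamase fluorescence was read; Hill fits gave IC50.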
# [18] = molecular target: Voltage-gated inwardly rectifying potassium channel KCNH2 (Homo sapiens) (UniProt Q12809); test: qHTS Assay for Small Molecule Inhibitors of the Human hERG Channel Activity (AID 588834; active = well fitted inhibition curve with a large enough effect;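 also: top concentration of the series differs between compounds; lower thallium flux fluorescence means stronger hERG block; nearly all actives have a fitted effect of over 50% in size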)
# Sequence of Voltage-gated inwardly rectifying potassium channel KCNH2 (Homo sapiens) (Q12809 whole entry, looked up): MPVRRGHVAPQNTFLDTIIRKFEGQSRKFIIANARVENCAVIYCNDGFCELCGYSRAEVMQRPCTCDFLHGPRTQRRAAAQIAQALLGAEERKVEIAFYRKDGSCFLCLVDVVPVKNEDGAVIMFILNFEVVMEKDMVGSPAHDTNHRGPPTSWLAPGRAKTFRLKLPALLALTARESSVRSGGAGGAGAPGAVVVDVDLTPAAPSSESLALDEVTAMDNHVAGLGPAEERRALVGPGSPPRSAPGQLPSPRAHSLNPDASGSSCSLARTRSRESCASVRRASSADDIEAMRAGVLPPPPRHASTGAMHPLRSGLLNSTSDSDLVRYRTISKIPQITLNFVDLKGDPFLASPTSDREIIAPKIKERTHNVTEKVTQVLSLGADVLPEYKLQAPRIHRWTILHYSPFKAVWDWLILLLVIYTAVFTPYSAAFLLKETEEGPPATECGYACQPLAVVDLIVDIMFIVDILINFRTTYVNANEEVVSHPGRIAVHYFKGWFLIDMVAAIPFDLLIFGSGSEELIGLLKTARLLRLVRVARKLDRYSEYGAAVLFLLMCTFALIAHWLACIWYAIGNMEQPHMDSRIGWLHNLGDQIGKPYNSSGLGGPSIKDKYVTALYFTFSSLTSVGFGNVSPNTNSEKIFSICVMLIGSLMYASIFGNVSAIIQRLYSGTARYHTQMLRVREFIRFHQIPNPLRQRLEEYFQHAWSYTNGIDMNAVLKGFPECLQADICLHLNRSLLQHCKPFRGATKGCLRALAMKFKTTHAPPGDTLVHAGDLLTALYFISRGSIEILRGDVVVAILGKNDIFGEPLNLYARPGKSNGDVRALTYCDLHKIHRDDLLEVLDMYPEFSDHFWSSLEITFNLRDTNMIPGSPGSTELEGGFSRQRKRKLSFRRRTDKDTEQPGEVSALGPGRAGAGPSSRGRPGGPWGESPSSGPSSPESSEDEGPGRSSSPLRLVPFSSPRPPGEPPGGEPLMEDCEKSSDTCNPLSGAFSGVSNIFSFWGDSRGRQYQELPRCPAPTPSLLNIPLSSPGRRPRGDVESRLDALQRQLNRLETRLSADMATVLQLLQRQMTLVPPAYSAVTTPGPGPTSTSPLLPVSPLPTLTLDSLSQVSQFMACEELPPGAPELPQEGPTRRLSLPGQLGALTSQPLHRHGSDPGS
# Procedure, shortened: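 Concentration-response qHTS measuring drop in thallium-sensitive dye signal. U2OS cells carrying BacMam hERG; compound exposure ~10 min, then stimulation buffer and 2 min read at 1 sec intervals.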
# [19] = molecular target: Vitamin D3 receptor (Homo sapiens) (UniProt P11473); test: qHTS assay for small molecule agonists of vitamin D receptor signaling (AID 588543)
# Procedure, shortened: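 β-lactamase reporter, VDR-UAS-bla HEK293T, agonist mode. Cells plated 5 h at 37 °C, compound titration 16 h at 37 °C, CCF4 dye 2 h RT, ratio 460/530 nm. Hill fit → EC50, efficacy vs 50 nM 1α,25-(OH)2D3.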
# [20] = qHTS assay for small molecule agonists of the antioxidant response element (ARE) signaling pathway (AID 651741; active = well fitted activation curve with a large enough effect in the signal ratio; the % refers to the signal ratio)
# Procedure, shortened: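 ARE-bla HepG2 cells (beta-lactamase reporter under ARE control) were plated at 2,000 cells/well, preincubated 5 h at 37 C/5% CO2, then treated with DMSO-dissolved compounds for 16 h at 37 C; LiveBLAzer B/G FRET substrate added, fluorescence read after 2 h at room temperature.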
# Sequence of Bile acid receptor (Homo sapiens) (Q96RI1 whole entry, looked up): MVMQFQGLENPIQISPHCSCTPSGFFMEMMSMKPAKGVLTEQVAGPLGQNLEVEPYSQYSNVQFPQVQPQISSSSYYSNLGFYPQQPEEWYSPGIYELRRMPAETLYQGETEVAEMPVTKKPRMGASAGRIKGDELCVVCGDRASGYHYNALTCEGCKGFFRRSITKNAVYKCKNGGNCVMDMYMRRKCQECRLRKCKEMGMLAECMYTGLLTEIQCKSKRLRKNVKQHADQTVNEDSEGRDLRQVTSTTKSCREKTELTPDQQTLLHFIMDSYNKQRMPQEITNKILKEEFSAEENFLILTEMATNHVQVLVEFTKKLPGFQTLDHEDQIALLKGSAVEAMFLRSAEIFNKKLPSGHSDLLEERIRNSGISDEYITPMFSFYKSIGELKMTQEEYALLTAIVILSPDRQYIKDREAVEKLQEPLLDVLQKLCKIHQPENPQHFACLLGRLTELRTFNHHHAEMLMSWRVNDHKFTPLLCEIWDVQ
Structure (SMILES),outcome [1],activation [2],outcome [3],max response [4] [%],Potency [5],outcome [6],outcome [7],max response [8] [%],outcome [9],outcome [10],max response [11] [%],max response [12],activity change % (negative = inhibition) [13],activation [14],activation [15],Potency [16],outcome [17],Potency [18],outcome [19],Potency [20]
Cc1ccccc1C(N)=O,inactive,-0.107% (inactive),inactive,16.7,inactive,inactive,inactive,-6.32,inactive,inactive,9.22,7.98% (inactive),-3.78% (inactive),1.09% (inactive),1.42% (inactive),inactive,–,–,–,–
CCCCC=O,inactive,-0.364% (inactive),inactive,–,–,–,–,-7.77,inactive,inactive,-1.56,-1.19% (inactive),-3.59% (inactive),–,0.166% (inactive),inactive,inactive,inactive,–,–
Nc1cccc([N+](=O)[O-])c1,inactive,0.474% (inactive),inactive,–,–,inactive,inactive,-3.08,inactive,–,-9.54,–,-4.44% (inactive),-4.7% (inactive),–,inactive,–,inactive,–,–
Cc1cc(C)c(N)cc1C,inactive,–,inactive,2.74,inactive,inactive,–,-11.9,inactive,inactive,3.08,–,-8.09% (inactive),–,-0.054% (inactive),inactive,–,inactive,inactive,inactive
O=C(O)c1ccc(Cl)c(Cl)c1,inactive,–,–,20.7,inactive,inactive,inactive,12.9,inactive,inactive,11.8,14.6% (inactive),2.03% (inactive),3.05% (inactive),0.147% (inactive),inactive,inactive,inactive,–,inactive
CCCCOCCOCCOCCCC,inactive,9.2% (inactive),inactive,–,–,inactive,inactive,-13.3,inactive,–,–,–,3.11% (inactive),-0.253% (inactive),0.513% (inactive),inactive,–,inactive,–,–
C=CCCCCCCC=C,inactive,–,–,-11.7,inactive,inactive,inactive,-11.6,inactive,inactive,-1.72,-6.51% (inactive),-6.39% (inactive),0.568% (inactive),-0.256% (inactive),inactive,inactive,inactive,inactive,–
CCC(O)C(C)(C)C (stereo not given),inactive,–,–,11.2,inactive,inactive,inactive,-3.08,inactive,inactive,-1.12,-2.9% (inactive),9.28% (inactive),-0.0168% (inactive),-0.45% (inactive),inactive,–,inactive,–,inactive
FC(F)(F)c1cccc(Cl)c1,inactive,-8.16% (inactive),inactive,–,–,–,–,-1.24,inactive,–,3.78,6.29% (inactive),-4.74% (inactive),-1.63% (inactive),–,inactive,–,inactive,–,inactive
NC(N)=S,inactive,1.8% (inactive),inactive,–,–,inactive,inactive,-8.98,inactive,inactive,10,4.07% (inactive),-6.09% (inactive),-1.07% (inactive),–,inactive,inactive,inactive,–,inactive
Cc1cc(C)cc([N+](=O)[O-])c1,inactive,–,inactive,-43.4,inactive,inactive,–,8.04,inactive,inactive,5.59,–,–,-0.0084% (inactive),0.968% (inactive),inactive,inactive,inactive,–,inactive
O=C(O)c1ccc(CO)o1,inactive,–,inactive,–,–,inactive,–,-7.5,inactive,inactive,-4.49,-4.1% (inactive),-7.49% (inactive),-2.63% (inactive),0.608% (inactive),inactive,inactive,inactive,–,–
O=C1CCC(=O)O1,inactive,–,inactive,24.1,inactive,inactive,–,8.02,inactive,inactive,-8.25,-2.46% (inactive),-21.6% (inactive),0.572% (inactive),–,–,–,inactive,inactive,inactive
Nc1nc2ccccc2[nH]1,inactive,0.673% (inactive),inactive,–,–,inactive,inactive,–,–,inactive,-22,-2.52% (inactive),16% (inactive),1.82% (inactive),–,–,inactive,inactive,–,inactive
CC(O)CC(C)O (stereo not given),inactive,–,inactive,7.44,inactive,inactive,inactive,-6.63,inactive,–,14.5,–,-2.07% (inactive),–,-0.133% (inactive),inactive,inactive,inactive,inactive,inactive
CCOCCO,inactive,-1.34% (inactive),inactive,–,–,inactive,–,9.04,inactive,–,1.51,7.78% (inactive),-11.8% (inactive),-2.61% (inactive),-1.02% (inactive),inactive,inactive,inactive,inactive,inactive
